Bioassay records: PubChem BioAssay, National Center for Advancing Translational Sciences (NCATS)
Most compounds without a hit are left out; they make up all but 11% or so of the library.
3T3 cytotox: kills NIH 3T3 cells | NIH 3T3 viability, CellTiter-Glo ATP luminescence, 48-72 h | Potency, µM (top dose mostly 96.7 µM), inactives show at the top dose activity change, negative = cytotoxicity, hits mostly inhibitors | 4.3% of 94,000 active; active = well fitted curve in the direction sought with a large enough effect; inconclusive = small, poorly fitted or top-dose-only effect, or another doubt; inactive = no such curve, though single readings can be large; an effect the other way counts as inactive or inconclusive; also: % is scaled to controls: 0 for no effect and ±100 for the full control effect; nearly all actives have a fitted effect of over 55% in size
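ATP-dependent luminescence (CellTiter-Glo) served as the viability signal for NIH 3T3 cells treated with compound for 48 or 72 hr at 37 °C.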
HEK cytotox: cytotoxic compounds in HEK 293 cells | AID 1345083 | HEK 293 viability, ATP luminescence (CellTiter-Glo), 48-72 h | Potency, µM (titrated, usually from 115 µM), inactives show top-dose activity change, negative = cytotoxicity, actives largely listed as inhibitors | 6.6% of 94,000 active; active = well fitted curve in the direction sought with a large enough effect; inconclusive = small, poorly fitted or top-dose-only effect, or another doubt; inactive = no such curve, though single readings can be large; an effect the other way counts as inactive or inconclusive; also: % is scaled to controls: 0 for no effect and ±100 for the full control effect; nearly all actives have a fitted effect of over 60% in size
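250 HEK 293 cells/well; compound by pintool; incubated 48 or 72 hr at 37 degree Celsius; CellTiter-Glo added, 10 min RT, luminescence imaged.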
Luciferase inh: blocks purified firefly luciferase enzyme activity; P08659; purified P. pyralis luciferase, luminescence, biochemical; Potency, µM (top dose mostly 115 µM), hits mostly inhibitors; 2.5% of 76,000 active; AID 1347043; active = well fitted curve in the direction sought with a large enough effect; inconclusive = small, poorly fitted or top-dose-only effect, or another doubt; inactive = no such curve, though single readings can be large; an effect the other way counts as inactive or inconclusive; also: % is scaled to controls: 0 for no effect and ±100 for the full control effect; nearly all actives have a fitted effect of over 65% in size
Target sequence (P08659 whole entry, looked up): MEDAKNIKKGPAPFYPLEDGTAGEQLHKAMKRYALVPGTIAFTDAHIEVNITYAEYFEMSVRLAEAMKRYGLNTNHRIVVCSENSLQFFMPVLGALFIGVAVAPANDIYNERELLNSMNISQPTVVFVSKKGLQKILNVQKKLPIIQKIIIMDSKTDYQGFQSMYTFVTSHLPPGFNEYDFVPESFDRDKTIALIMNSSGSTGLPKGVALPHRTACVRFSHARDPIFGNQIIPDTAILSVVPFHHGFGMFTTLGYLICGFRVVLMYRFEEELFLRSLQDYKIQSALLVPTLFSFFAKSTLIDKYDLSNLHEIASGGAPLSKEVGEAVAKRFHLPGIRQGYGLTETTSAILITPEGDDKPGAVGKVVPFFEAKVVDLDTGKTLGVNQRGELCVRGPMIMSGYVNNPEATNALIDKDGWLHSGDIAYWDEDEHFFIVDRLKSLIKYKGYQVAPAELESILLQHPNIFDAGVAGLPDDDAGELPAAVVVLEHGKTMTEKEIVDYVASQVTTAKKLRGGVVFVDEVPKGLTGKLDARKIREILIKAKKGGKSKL
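Purified P. pyralis luciferase (10nM final) in 50mM Tris acetate pH 7.5, 10mM Mg acetate, 0.01% Tween-20, 0.05% BSA with 10uM D-luciferin and 10uM ATP. Compounds titrated qHTS. Luminescence imaged on CCD.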
hNpr1 antagonist: blocks ANP-stimulated signaling of human Npr1 receptor. 1.6% of 76,000 active. P16066. Potency, µM (series often up to 46.3 µM), without a hit: at the top dose activity change, negative = inhibition, most hits filed as inhibitors. HEK293 hNpr1 GloSensor cGMP, ANP-stimulated luminescence; also: % is scaled to controls: 0 for no effect and ±100 for the full control effect; nearly all actives have a fitted effect of over 60% in size
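Compound pre-incubated 30 min at room temperature on GloSensor-loaded HEK293 cells stably carrying hNpr1 and the pGS-40F cGMP biosensor. Stimulation uses hNppA at 0.1 nM final; luminescence is taken at baseline and 20 min post-agonist.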
Npr1 antag conf: confirmation of human Npr1 natriuretic peptide receptor antagonists; shares compounds with hNpr1 antagonist; Potency, µM (titrated, usually from 57.6 µM), without a hit: top-dose activity change, negative = inhibition, most hits filed as inhibitors; 76% of 1,400 active; HEK293 hNpr1 cGMP GloSensor luminescence, ANP-stimulated; also: nearly all actives have a fitted effect of over 70% in size
NPR2 antag: selectivity test of Npr1 antagonists against human Npr2; Potency, µM (series often up to 57.6 µM), without a hit: at the highest dose activity change, negative = inhibition, usual class: inhibitors; AID 1347046; shares compounds with hNpr1 antagonist; 67% of 1,400 active; HEK293 hNpr2 GloSensor cGMP luminescence, CNP-stimulated; also: nearly all actives have a fitted effect of over 70% in size
FLuc inh counter: inhibits firefly luciferase, false Npr1 antagonist flag; shares compounds with hNpr1 antagonist; purified FLuc enzyme, luminescence, Km substrate; Potency, µM (doses to about 57.6 µM), inactives show at the highest dose activity change, negative = inhibition, hits mostly inhibitors; 0.7% of 1,400 active; AID 1347047; active = well fitted curve in the direction sought with a large enough effect; inconclusive = small, poorly fitted or top-dose-only effect, or another doubt; inactive = no such curve, though single readings can be large; an effect the other way counts as inactive or inconclusive; also: 0% is about no effect
GloSensor cGMP: counter-screen for Npr1 antagonists: GloSensor control cell line. Potency, µM (titrated, usually from 57.6 µM), without a hit: at the top dose activity change, negative = inhibition, actives largely listed as inhibitors. HEK293 GloSensor cGMP, SNP-stimulated, luminescence. shares compounds with hNpr1 antagonist. 69% of 1,400 active. AID 1347051; also: % is scaled to controls: 0 for no effect and ±100 for the full control effect; nearly all actives have a fitted effect of over 70% in size
Active calls of the source: *; [ ] = remark or other dose. Unless noted, calls follow the shape of the full dose curve. Potency is read from the fitted curve at half-maximal effect.

Screening CN(CCc1ccccc1)C(=O)CCC1CCN(c2cc(NC3CC3)ncn2)CC1 returned 3T3 cytotox inconclusive, HEK cytotox 35µM*, Luciferase inh inactive, hNpr1 antagonist 11µM*, Npr1 antag conf 22µM*, NPR2 antag 22µM*, FLuc inh counter -14% and GloSensor cGMP 14µM*.
Screening CC1(c2ccccc2)N(Cc2ccc(O)cc2)C(=O)OC12CCN(C(=O)Cc1ccccc1)CC2 (stereo not drawn) returned 3T3 cytotox inconclusive, HEK cytotox inconclusive, Luciferase inh inactive and hNpr1 antagonist 1%.
Screening CCOc1ccc(C(=O)N2CCN(c3cc(-c4ccc(Cl)cc4)[nH]n3)CC2)cc1OCC returned 3T3 cytotox 22µM*, HEK cytotox 20µM*, Luciferase inh inactive, hNpr1 antagonist 2.2µM*, Npr1 antag conf 7.7µM*, NPR2 antag 14µM*, FLuc inh counter -1% and GloSensor cGMP 9.7µM*.
Screening COc1cccc(C(=O)NC2CCN(Cc3cccc(-c4ccc(SC)cc4)c3)CC2)c1 returned 3T3 cytotox -15% and HEK cytotox -13%.
For COc1ccc(-c2noc(COC(=O)C3=CN(C)S(=O)(=O)N=C3C)n2)cc1 the results were 3T3 cytotox -24%, HEK cytotox inconclusive, Luciferase inh inactive, hNpr1 antagonist 7.9µM*, Npr1 antag conf 12µM*, NPR2 antag 17µM*, FLuc inh counter -8% and GloSensor cGMP 14µM*.
For CCOc1ccc(C(=O)NC2CCN(c3cnn(CC)c(=O)c3)CC2)cc1 the results were 3T3 cytotox 28µM*, HEK cytotox -5%, Luciferase inh inactive, hNpr1 antagonist -11%, Npr1 antag conf -7%, NPR2 antag -22%, FLuc inh counter 1% and GloSensor cGMP inconclusive.
O=c1[nH]c(C2CCN([S+](=O)([O-])c3cccs3)CC2)nn1-c1ccccn1 was read as 3T3 cytotox -8% and HEK cytotox -7%.
`COc1cccc(S(=O)(=O)N2CCC(n3cnnc3C(C)C)CC2)c1` gave 3T3 cytotox inconclusive, HEK cytotox -27%, Luciferase inh inactive, hNpr1 antagonist inconclusive, Npr1 antag conf inconclusive, NPR2 antag inconclusive, FLuc inh counter -2% and GloSensor cGMP inconclusive.
Screening CN1CC(=O)N(C2CCCNC2)Cc2c1ncnc2N1CCSCC1 (stereo not drawn) returned 3T3 cytotox 0% and HEK cytotox 3%.
Cc1ccccc1C(=O)N1CCN(C(=O)c2nnn3c2COC(c2ccc(Cl)cc2)C3)CC1 (stereo not drawn) was read as 3T3 cytotox inconclusive, HEK cytotox inconclusive, Luciferase inh inactive, hNpr1 antagonist inconclusive, Npr1 antag conf 27µM*, NPR2 antag inconclusive, FLuc inh counter 1% and GloSensor cGMP inconclusive.
For COc1ccc(CN2C=C(C(=O)OCc3nc(Cc4cccc(C)c4)no3)C(C)=NS2(=O)=O)cc1 the results were 3T3 cytotox -33%, HEK cytotox -19%, Luciferase inh inactive and hNpr1 antagonist -2%.
`CC1=NS(=O)(=O)N(Cc2ccccc2)C=C1C(=O)OCc1noc(-c2ccc(C)c(C)c2)n1` gave 3T3 cytotox inconclusive, HEK cytotox inconclusive, Luciferase inh inactive, hNpr1 antagonist 11µM*, Npr1 antag conf 17µM*, NPR2 antag inconclusive, FLuc inh counter -2% and GloSensor cGMP 15µM*.
CCN1CCN(C(=O)c2cn3cc(-c4ccccc4)sc3n2)CC1 was read as 3T3 cytotox inconclusive and HEK cytotox -25%.
O=C(c1ccc(Br)cc1)N1CCN(c2cc(-c3ccc(Cl)cc3)[nH]n2)CC1 was read as 3T3 cytotox 40µM*, HEK cytotox 45µM*, Luciferase inh inactive, hNpr1 antagonist inconclusive, Npr1 antag conf 22µM*, NPR2 antag 24µM*, FLuc inh counter 0% and GloSensor cGMP 15µM*.
COc1cccc(C(=O)NC2CCN(CCn3nc4n(c3=O)CCCC4)C2)c1 (stereo not drawn) was read as 3T3 cytotox -12% and HEK cytotox 4%.
For COc1ccc(CN2C[C@@H]3C(=O)N(Cc4ccc5c(c4)OCO5)C(=O)[C@@H]3C2)cc1OC the results were 3T3 cytotox -34%, HEK cytotox inconclusive, Luciferase inh inactive, hNpr1 antagonist 14µM*, Npr1 antag conf 17µM*, NPR2 antag 19µM*, FLuc inh counter -2% and GloSensor cGMP 12µM*.
Screening Cc1nc(N2CCC(C(=O)NC3CCc4ccccc43)CC2)cc(C(F)(F)F)n1 (stereo not drawn) returned 3T3 cytotox inconclusive, HEK cytotox inconclusive, Luciferase inh inactive, hNpr1 antagonist inconclusive, Npr1 antag conf 22µM*, NPR2 antag 19µM*, FLuc inh counter 1% and GloSensor cGMP 17µM*.
CS(=O)(=O)c1ccc(CN2CC[C@@H](c3ccc4ccccc4c3)[C@H](O)C2)cc1 was read as 3T3 cytotox inconclusive, HEK cytotox 40µM*, Luciferase inh inactive, hNpr1 antagonist inconclusive, Npr1 antag conf inconclusive, NPR2 antag inconclusive, FLuc inh counter 4% and GloSensor cGMP 24µM*.
`CC(C)NC(=O)C1CCCN1c1nccc(Nc2ccccc2F)n1` (stereo not drawn) gave 3T3 cytotox -17%[138 µM] and HEK cytotox inconclusive.
O=C(Nc1cccc(Cl)c1)C1CCN(C(=O)c2ncn3c2COC(c2ccc(F)cc2)C3)CC1 (stereo not drawn) was read as 3T3 cytotox -10%, HEK cytotox inconclusive, Luciferase inh inconclusive and hNpr1 antagonist inconclusive.
Screening COc1cc(Cl)ccc1C(=O)NC1CCN(c2cc(C(F)(F)F)nc(C)n2)CC1 returned 3T3 cytotox inconclusive, HEK cytotox inconclusive, Luciferase inh inactive, hNpr1 antagonist inconclusive, Npr1 antag conf 22µM*, NPR2 antag 22µM*, FLuc inh counter 2% and GloSensor cGMP 19µM*.
